These sequences were tested against PUM1 PUF domain R4-GPS (Homo sapiens, UniProt Q14671 828-1176, N971G;H972P;Q975S) (assay: yeast three-hybrid, YBZ-1, SC-Leu-His + 0.5 mM 3-AT, 4 days). Details: tags: N-Gal4 AD-HA kept; label: inside an RPR1-promoter hybrid RNA with tandem MS2 sites; ssRNA.
Summary of the method: (§1)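 The interaction score is the logarithmic change in variant frequency from input to selection. It uses log2, with a pseudocount of 1 for absent variants, and frequencies came from PCR-amplified, Illumina-sequenced repeat regions. The libraries were Pumilio-1 PUF domains randomized at the three base-contacting residues per repeat, co-expressed with matching RNA elements in strain YBZ-1 (LexA–MS2 coat fusion, HIS3 reporter). Plating lasted four days on SC-Leu (input) or SC-Leu-His + 0.5 mM 3-AT (selection).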

PUM1 PUF domain R4-GPS, sequence (Q14671 828-1176 N971G/H972P/Q975S): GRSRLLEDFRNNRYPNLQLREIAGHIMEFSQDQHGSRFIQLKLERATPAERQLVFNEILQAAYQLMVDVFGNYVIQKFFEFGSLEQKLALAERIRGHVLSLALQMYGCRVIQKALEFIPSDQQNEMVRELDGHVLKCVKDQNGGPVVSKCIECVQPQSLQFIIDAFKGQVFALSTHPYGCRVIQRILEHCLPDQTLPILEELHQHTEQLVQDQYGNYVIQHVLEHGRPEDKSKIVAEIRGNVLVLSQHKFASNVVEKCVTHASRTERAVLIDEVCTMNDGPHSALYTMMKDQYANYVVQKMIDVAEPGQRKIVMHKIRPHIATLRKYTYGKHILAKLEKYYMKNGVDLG

Row | Sequence | binding signal
1 | GGCUAGAACUAGUGGAUCCCCCGGCGCCCGGCGGCUCGAGCCCGGGUAAGUGUAAAUAGUCUGCAUGCCGCCGGGCGCCAUGCCUGCAGGUCGACUCUAGAAAACAUG | 4.4 log2 enrichment (interaction score)
2 | GGCUAGAACUAGUGGAUCCCCCGGCGCCCGGCGGCUCGAGCCCGGGUAAGUGUACAUAGUCUGCAUGCCGCCGGGCGCCAUGCCUGCAGGUCGACUCUAGAAAACAUG | 1.84 log2 enrichment (interaction score)
3 | GGCUAGAACUAGUGGAUCCCCCGGCGCCCGGCGGCUCGAGCCCGGGUAAGUGUAUAUAGUCUGCAUGCCGCCGGGCGCCAUGCCUGCAGGUCGACUCUAGAAAACAUG | 2.94 log2 enrichment (interaction score)

These sequences were tested against PUM1 PUF domain R4-PHG (Homo sapiens, UniProt Q14671 828-1176, N971P;Q975G) in the same assay as above. Details: tags: N-Gal4 AD-HA kept; label: inside an RPR1-promoter hybrid RNA with tandem MS2 sites; ssRNA.
PUM1 PUF domain R4-PHG, sequence (Q14671 828-1176 N971P/Q975G): as the sequence (Q14671 828-1176 N971G/H972P/Q975S) above, with G144P, P145H, S148G counted along it
Summary of the method: as §1

Row | Sequence | binding signal
4 | GGCUAGAACUAGUGGAUCCCCCGGCGCCCGGCGGCUCGAGCCCGGGUAAGUGUAAAUAGUCUGCAUGCCGCCGGGCGCCAUGCCUGCAGGUCGACUCUAGAAAACAUG | 4.7 log2 enrichment (interaction score)
5 | GGCUAGAACUAGUGGAUCCCCCGGCGCCCGGCGGCUCGAGCCCGGGUAAGUGUACAUAGUCUGCAUGCCGCCGGGCGCCAUGCCUGCAGGUCGACUCUAGAAAACAUG | 4.15 log2 enrichment (interaction score)
6 | GGCUAGAACUAGUGGAUCCCCCGGCGCCCGGCGGCUCGAGCCCGGGUAAGUGUAUAUAGUCUGCAUGCCGCCGGGCGCCAUGCCUGCAGGUCGACUCUAGAAAACAUG | 4.99 log2 enrichment (interaction score)
